Structures can show the parent of a compound that is named as a salt. ± gives the standard deviation of the averaged measurements.
Tested on: CLZ3 (HCA2 human fibroblast dual HR-NHEJ reporter)
Experiment: HR repair efficiency (tdTomato+ cells) relative to control (log10 fold); higher = more homologous recombination
Settings: 5 µM; doxycycline 0.5 ug/mL
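Further: compound given one day before doxycycline, which switches on I-SceI endonuclease expression to create double-strand breaks within the integrated reporter.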

Row | SMILES | HR repair efficiency (log10)
1 | O=C(OCC1=C[C@@H](O)[C@@H]2C=CO[C@@H](O[C@@H]3O[C@H](CO)[C@@H](O)[C@H](O)[C@H]3O)[C@H]12)c1ccc(O)cc1 [Agnuside] | 0.106
2 | C=C1CCC[C@]2(C)C[C@]3(O)OC(=O)C(C)=C3C[C@@H]12 [Atractylenolide Ⅲ] | 0.0176
3 | Cn1c(=O)c2nc[nH]c2n(C)c1=O [Theophylline] | 0.0978
4 | C/C=C1\[C@H]2C=C(C)C[C@]1(N)c1ccc(=O)[nH]c1C2 [Huperzine-A] | 0.0391
5 | O=C(O)Cc1c(C=CC(=O)OC(Cc2ccc(O)c(O)c2)C(=O)O)ccc(O)c1O (stereo unspecified) [Salvianolic Acid D] | 0.105
6 | CC(C)[C@@H]1[C@H]2OC(=O)[C@@H]1[C@@H]1CC[C@@H]3CN(C)[C@H]2[C@@]31C [Dendrobine] | 0.272
7 | Cn1c(=O)c2c(ncn2CC(O)CO)n(C)c1=O (stereo unspecified) [Diprophylline] | 0.116
8 | COc1cc([C@H]2OC[C@H]3[C@@H]2CO[C@H]3c2ccc(OC)c(OC)c2)ccc1O [Phillygenin] | 0.116
9 | COc1ccc(C[C@H]2COC(=O)[C@@H]2Cc2ccc(O[C@@H]3O[C@H](CO)[C@@H](O)[C@H](O)[C@H]3O)c(OC)c2)cc1OC [Arctiin] | -0.203 ± 0.1
10 | C[C@@H]1O[C@@H](O[C@H]2[C@H](Oc3cc(O)c(C(=O)CCc4ccc(O)cc4)c(O)c3)O[C@H](CO)[C@@H](O)[C@@H]2O)[C@H](O)[C@H](O)[C@H]1O | -0.0118
11 | O=C1C=C2C=C[C@@H](O)[C@H](O)[C@H]2O1 [Griffonilide] | 0.00766
12 | C=CC1=C(C)/C(=C/c2[nH]c(Cc3[nH]c(/C=C4\NC(=O)C(C)=C4C=C)c(C)c3CCC(=O)O)c(CCC(=O)O)c2C)NC1=O [Bilirubin] | -0.0828
13 | COc1c2occc2cc2ccc(=O)oc12 [Xanthotoxin] | -0.0664
14 | C[C@@H]1O[C@@H](O[C@H]2[C@H](O[C@H]3CC[C@@]4(C)[C@@H](CC[C@]5(C)[C@@H]4CC=C4[C@@H]6CC(C)(C)CC[C@]6(C(=O)O[C@@H]6O[C@H](CO[C@@H]7O[C@H](CO)[C@@H](O)[C@H](O)[C@H]7O)[C@@H](O)[C@H](O)[C@H]6O)CC[C@]45C)[C@]3(C)CO)OC[C@H](O)[C@@H]2O)[C@H](O)[C@H](O[C@@H]2O[C@H](CO)[C@@H](O)[C@H](O)[C@H]2O)[C@H]1O [Macranthoidin A] | 0.0324
15 | O=c1cc(-c2ccc(O)c(O)c2)oc2cc(O)c([C@@H]3O[C@H](CO)[C@@H](O)[C@H](O)[C@H]3O)c(O)c12 [Isoorientin] | 0.00986
16 | O=C1c2c(O)cccc2C([C@@H]2O[C@H](CO)[C@@H](O)[C@H](O)[C@H]2O)c2cc(CO)cc(O)c21 (stereo partly specified) [Barbaloin] | 0.119

Row | SMILES | HR repair efficiency (log10)
17 | COc1cc(OC)c2ccc(=O)oc2c1 [5,7-Dimethoxycoumarin] | 0.0758
18 | OC[C@H]1NC[C@H](O)[C@@H](O)[C@@H]1O [1-Deoxynojirimycin] | 0.0442
19 | O=C(C=Cc1ccc(O)c(O)c1)O[C@H]1[C@H](O)C[C@](O)(C(=O)O)C[C@H]1OC(=O)C=Cc1ccc(O)c(O)c1 [Isochlorogenic Acid C (4,5-Di-O-Caffeoylquinic Acid)] | -0.0644
20 | COc1cc(/C=C/C(=O)CC(=O)/C=C/c2ccc(O)c(OC)c2)ccc1O [Curcumin] | -0.113
21 | O=C1c2c(O)cc(O)cc2OC(c2ccc(O)c(O)c2)C1O (stereo unspecified) [Taxifolin] | -0.0702
22 | OC[C@H]1O[C@@H](Oc2ccc(O)cc2)[C@H](O)[C@@H](O)[C@@H]1O [Arbutin] | 0.0689
23 | NC(=O)c1cccnc1 [Nicotinamide] | 0.186
24 | COc1ccc(C(C)=O)c(O)c1 [Paeonol] | 0.17
25 | CC(C)(C)NCC(O)c1ccc(O)c(CO)c1 (stereo unspecified) [Salbutamol Sulfate] | -0.085
26 | O=C1C[C@@H](c2ccc(O)c(O)c2)Oc2cc(O)cc(O)c21 [Eriodictyol] | 0.0227
27 | COc1cc(/C=C/C(=O)O)ccc1O [Ferulaic Acid] | -0.0235
28 | COc1c2ccoc2cc2oc(=O)ccc12 [Bergapten] | 0.125
29 | COc1c(O[C@@H]2O[C@H](CO)[C@@H](O)[C@H](O)[C@H]2O)cc2oc(-c3ccc(O)cc3)cc(=O)c2c1O [Homoplantaginin] | 0.0763 ± 0.07
30 | O=c1oc2c(O)c(O)cc3c(=O)oc4c(O)c(O)cc1c4c23 [Ellagic acid] | -0.0224
31 | COc1ccc(-c2cc(=O)c3c(O)cc(O[C@@H]4O[C@H](CO[C@@H]5O[C@@H](C)[C@H](O)[C@@H](O)[C@H]5O)[C@@H](O)[C@H](O)[C@H]4O)cc3o2)cc1O [Diosmin] | -0.0408

From the supplement of paper PMC7380943
